Rows were chosen to be rich in hits. Some 11% of all compounds tested hit in one or more screens of this group.
MCF10A rerep: DNA re-replication induction in MCF 10a cells; 2.9% of 350,000 active; Potency, µM (highest dose often 46.1 µM), for the others: at the highest dose activity, positive = re-replication, hits mostly activators; AID 624296; MCF 10A DNA re-replication, Hoechst nuclear intensity, 48 h; also: potency is read from the fitted curve at half-maximal effect; % of control where 0% means no effect; nearly all actives have a fitted effect of over 50% in size
VP16 counter: inhibits Gal4-VP16 luciferase reporter, ROR gamma counter-screen | Potency, µM (titrated, usually from 53.6 µM), for inactives: top-dose activity, negative = inhibition, actives largely listed as inhibitors | Drosophila S2 Gal4-VP16 UAS-luciferase, luminescence, 20 h | AID 2546 | 3.5% of 310,000 active;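 also: Gal4-VP16 expression switched on by copper sulfate through the metallothionein promoter; potency is read from the fitted curve at half-maximal effect; % is scaled to controls: 0 for no effect and ±100 for the full control effect; nearly all actives have a fitted effect of over 50% in size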
SW480 rereplic: DNA re-replication induction in SW480 cells; Potency, µM (titrated, usually from 46.1 µM), for the others: at the top dose re-replication activation, actives largely listed as activators; SW480 DNA re-replication, Hoechst DNA content imaging, 48 h; 1.8% of 340,000 active; also: potency is read from the fitted curve at half-maximal effect; % of control where 0% means no effect; nearly all actives have a fitted effect of over 55% in size
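Cells (250 per well) received 23 nL compound or DMSO by pin tool and were kept 48 hr at 37 C, 5% CO2. Nuclei were then stained with Hoechst for 40 min and scanned for DNA content.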
IL-1B inflam inh: blocks inflammasome-driven IL-1 beta release | THP-1 LPS/ATP IL-1B secretion, AlphaLISA, 16 h; hits give low values | activity change, % at 57.5 µM | 4.7% of 360,000 active | AID 743279; in the data active = activity change below about -50%; inconclusive = mostly about -30% to -49%; also: % is scaled to controls: 0 for no effect and ±100 for the full control effect
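Secreted IL-1B measured by AlphaLISA bead assay after 16 h compound exposure of THP-1 cells; compounds (final up to 57.5 uM) added 1 h before LPS (250 ng/mL) and ATP (1.25 mM) stimulation; lower signal means less secretion.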
RORg inh: inhibitors of mouse ROR gamma transcriptional activity. 5.4% of 310,000 active. Potency, µM (titrated, usually from 53.6 µM), for the others: top-dose activity change, negative = inhibition, actives largely listed as inhibitors. AID 2551. Drosophila S2 Gal4-RORgamma UAS-luciferase reporter, 20 h. P51450; also: potency is read from the fitted curve at half-maximal effect; % is scaled to controls: 0 for no effect and ±100 for the full control effect; nearly all actives have a fitted effect of over 60% in size
Target sequence (P51450 whole entry, looked up, the tested form may be a part): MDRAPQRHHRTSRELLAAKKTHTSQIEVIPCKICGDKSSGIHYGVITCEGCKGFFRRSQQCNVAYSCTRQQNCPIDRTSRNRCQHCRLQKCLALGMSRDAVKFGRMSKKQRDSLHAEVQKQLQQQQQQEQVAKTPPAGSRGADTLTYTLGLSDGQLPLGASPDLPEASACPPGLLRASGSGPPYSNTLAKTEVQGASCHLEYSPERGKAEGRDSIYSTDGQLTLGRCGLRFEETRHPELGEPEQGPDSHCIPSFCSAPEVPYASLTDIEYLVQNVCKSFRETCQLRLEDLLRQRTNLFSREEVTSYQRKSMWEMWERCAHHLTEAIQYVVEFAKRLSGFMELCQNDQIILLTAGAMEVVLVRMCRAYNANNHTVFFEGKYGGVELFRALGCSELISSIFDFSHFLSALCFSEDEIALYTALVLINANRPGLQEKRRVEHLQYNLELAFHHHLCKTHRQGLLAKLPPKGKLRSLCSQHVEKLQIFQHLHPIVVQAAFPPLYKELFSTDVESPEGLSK
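Drosophila Schneider cells stably carrying a metallothionein-driven Gal4 DBD–ROR gamma fusion and a UAS-Photinus luciferase reporter were exposed to compound for 1 hr, then induced with copper sulfate (700 uM final) for 20 hr at ambient temperature before luminescence reading.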
* marks the source's active call; other numbers are inactive results; ? = inconclusive; / = no result given; [ ] = remark or other dose. Unless noted, calls follow the shape of the dose curve; as a rule, active = well fitted curve in the direction sought with a large enough effect; inconclusive = small, poorly fitted or top-dose-only effect, or another doubt; inactive = no such curve, though single readings can be large; an effect the other way counts as inactive or inconclusive.

SMILES	MCF10A rerep	VP16 counter	SW480 rereplic	IL-1B inflam inh	RORg inh
O=C(NCCS(=O)(=O)N1CCN(c2ccccc2)CC1)C1CCCC1	-3%	/	?	-4	/
Cc1ccc(-c2cc(C(=O)Nc3ccncc3)c3ccccc3n2)cc1	?	/	-1%	-78*	/
Cc1cccc(/C=C2\Sc3ccc(C(=O)N4CCC(C)CC4)cc3N(C)C2=O)c1	?	-3%	?	-54*	-6%
CCc1cc(C(=O)NNC(=S)NCc2ccccc2)cs1	2%	-16%	-9%	1	14µM*
Cc1ccc(NC(C)c2cc(Cl)ccc2O)cc1 (configuration not stated)	?	13µM*	4%	-27	?
O=C(NCCCN1CCOCC1)c1ccc2c(c1)N(Cc1cccc(Cl)c1)C(=O)CS2	?	11%	0%	-8	9%
C#CC(C)(O)C1CC(CC(=O)O)C1(C)C (configuration not stated)	-5%	/	3%	-4	/
CC(=O)Nc1ccc(N2CCOCC2)c(S(=O)(=O)Nc2ccccc2Cl)c1	/	/	/	-3	/
N/C(Cc1ccc([N+](=O)[O-])cc1)=N\OC(=O)c1ccccc1Br	0%	11µM*	0%	?	?
CCn1nc(NC(=O)c2cccs2)c2cc3ccccc3nc21	18µM*	0%	15µM*	?	26%
O=C(COC(=O)c1ccc(O)cc1O)Nc1cc(-c2ccccc2)nn1-c1ccccc1	?	/	-113%	-58*	/
COc1cccc(-c2cc(C(=O)Nc3ccccc3)c3ccccc3n2)c1	?	/	6%	22	/
Cc1c(Cl)cccc1NC(=O)CCN1CCOCC1	-3%	-6%	0%	1	-21%[1.91 µM]
O=S(=O)(NCc1ccccc1)c1ccc(Br)c2nsnc12	-2%	2%	?	-72*	17%
COc1ccc(C(=O)/C=C/c2cccs2)c(OC(=O)c2cccc([N+](=O)[O-])c2)c1	?	-12%	25%	-69*	-28%
CCOC(=O)c1c(C)n(-c2ccc(C)cc2)c2ccc(O)c(CN(C)C)c12	?	?	?	-68*	?
Clc1ccc(-c2cn3ccccc3n2)cc1	-3%	-29%	4%	96	?
Cc1ccccc1-c1ccc2ncnc(NCc3cccnc3)c2c1	/	?	/	/	39%
O=C(OCc1ccc(COC(=O)c2ccc(O)cc2)cc1)c1ccc(O)cc1	14%	-9%	2%	1	0%
CCOC(=O)C1(CCOc2ccccc2)CCN(Cc2cccc(OC)c2O)CC1	29%	-15%	?	-85*	-10%
CC(C)CO/N=C1/C[C@@H](O)[C@@H](O)[C@@H]2[C@@H]3C(=O)N([C@@H](C)c4ccccc4)C(=O)[C@H]3CC[C@H]12	/	-3%[10 µM]	/	/	1%[10 µM]
Cc1ccccc1OCC(=O)NC(=S)Nc1ccc(N2CCCC2)cc1	0%	8.9µM*	11%	5	8.9µM*
COc1ccc(S(=O)(=O)Nc2cccc3ccc(O)cc23)cc1	21µM*	/	?	34	/
O=C(Nc1nnc(-c2ccccc2)o1)NC1CCCCC1	9%	4.5µM*	-1%	28	2.5µM*
Clc1cccc(CN2CCSCC2)c1Cl	-1%	1%	-3%	3	-7%
SMILES	MCF10A rerep	VP16 counter	SW480 rereplic	IL-1B inflam inh	RORg inh
CC(Sc1nc(-c2ccc(F)cc2)cs1)C(=O)N1c2ccccc2CC1C (configuration not stated)	21µM*	-16%	?	-21	?
Cc1cc(C)c2nc(C)cc(Nc3ccc(C(=O)N4CCOCC4)cc3)c2c1	2%	-9%	9%	-65*	-17%
CCS(=O)(=O)Nc1ccc(-c2nnc(SCC(=O)OC)o2)cc1	5%	-2%	-3%	-85*	?
CC(C)(C)OC(=O)Nc1ccccc1-n1nnnc1C(C(=O)c1ccccc1)N1CCN(c2ccccn2)CC1 (configuration not stated)	/	/	/	-4	/
CCN(CC)CCn1c(NCc2ccccn2)nc2ccccc21	5%	0%	3%	0	-24%
O=C(NC(=S)NC(c1ccccc1)c1ccncc1)c1ccccc1 (configuration not stated)	15%	?	0%	-79*	11µM*
CCOC(=O)C(=NC(C)C)NNc1cc(Cl)ccc1Cl	16µM*	-3%	-9%	49	-6%
CC1(C)CC(C)(O)N(Cc2ccccc2)C(=S)N1 (configuration not stated)	1%	16µM*	-4%	-15	13µM*
CCOc1c(Br)cc(C(=O)Nc2cccc(S(=O)(=O)N3CCOCC3)c2)cc1OC	/	/	/	-20	/
O=C(O)CCCC(=O)Nc1ccccc1SCCS(=O)(=O)c1ccc(Cl)cc1	4%	1%	0%	-12	-1%
O=C(COC(=O)c1cnccn1)c1ccc([N+](=O)[O-])cc1	?	20%	?	-54*	28%
CC1(C)CC(=O)C=C(c2ccc(-c3cnc4ccccc4c3)cc2)C1=O	/	/	/	-4	/
CCC(C)c1ccc(C2C3=C(Nc4nc(N)[nH]c(=O)c42)c2ccccc2C3=O)cc1 (configuration not stated)	?	?	?	-2	13µM*
CCC(CC)C(=O)N(C)c1c(C)nc2c(OCc3ccccc3C(=O)OC)cccn12	/	/	/	21	/
CCCCn1c(SCC(=O)OCC)nc2c(sc(=S)n2-c2ccccc2OC)c1=O	-2%	1%	-9%	13	-16%
N#Cc1nc(COc2ccccc2F)oc1NCCc1ccccc1	23µM*	17%	5%	-77*	?
CCc1nnc(NC(=O)CSc2nnc(CSc3nc(C)cc(C)n3)o2)s1	-2%	13µM*	-5%	11	5.6µM*
Cc1cnc(C(=O)N2CCc3c([nH]c4ccccc34)C2c2ccc(F)cc2)cn1 (configuration not stated)	4%	-11%	13%	1	0%
Cc1cc(-c2nc3cc(F)ccc3s2)ccc1N	10µM*	/	18µM*	-76*	/
CC(C)C(C(=O)NCc1ccccc1)N1CCN(C(=O)C2CCCO2)CC1 (configuration not stated)	/	/	/	28	/
CC(C)c1ccccc1NS(=O)(=O)c1cccs1	3%	9%	-1%	48	-41%
